Results as given in PubChem BioAssay (NCI).
Compounds without any hit were thinned out: in the full panel of roughly 79,000, 15% have a hit. The source made the active and inactive calls. No stated cut-off is given here; in the data, active means growth inhibition above about 70%; inactive means the rest.

Key:
[1] = NCI Yeast Anticancer Drug Screen. Data for the rad52 strain (AID 147);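 further: 0% = growth of vehicle-treated control cultures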; conditions: S. cerevisiae rad52 mutant growth inhibition, stronger effect = higher value
In short: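 Genetically altered yeast (DNA damage repair defect) treated with compound; inhibition calculated relative to vehicle.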

[2] = NCI Yeast Anticancer Drug Screen. Data for the wt1 strain (AID 149);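 further: 0% = growth of vehicle-treated wt1 cultures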; conditions: S. cerevisiae wt1 strain (SPY 50644) growth inhibition, stronger effect = higher value
In short: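 Compounds are added to wt1 yeast cultures. Growth is then measured. Inhibition is expressed relative to vehicle-treated controls.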

[3] = NCI Yeast Anticancer Drug Screen. Data for the rad50EPP+ strain (AID 151);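 further: 0% = growth of vehicle-treated control cultures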; conditions: S. cerevisiae rad50 mutant strain, stronger effect = higher value
In short: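 Strain rad50EPP+; compound exposure; % growth inhibition vs vehicle.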

[4] = NCI Yeast Anticancer Drug Screen. Data for the mgt1 strain (AID 153); conditions: S. cerevisiae mgt1 mutant growth inhibition, stronger effect = higher value
In short: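 Read-out: yeast growth inhibition vs vehicle control. Strain mgt1, drawn from a panel altered in DNA damage repair or cell cycle control.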

[5] = NCI Yeast Anticancer Drug Screen. Data for the rad50 strain (AID 155);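 further: 0% = growth of vehicle-only cultures of the same strain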; conditions: S. cerevisiae rad50 strain growth inhibition, stronger effect = higher value
In short: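 Inhibition values express reduced yeast growth in compound-treated cultures relative to vehicle-treated controls.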

[6] = NCI Yeast Anticancer Drug Screen. Data for the mec2-1 strain (AID 157); conditions: S. cerevisiae mec2-1 strain, stronger effect = higher value
In short: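 Cells of the genetically defined mec2-1 yeast strain are incubated with test compound. Inhibition of growth is calculated against vehicle-treated controls.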

[7] = NCI Yeast Anticancer Drug Screen. Data for the rad14 strain (AID 159);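 further: 0% = growth of vehicle-treated control cultures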; conditions: S. cerevisiae rad14 strain growth inhibition, stronger effect = higher value
In short: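 A mutant yeast strain defective in DNA damage repair is treated with compound; inhibition of its growth is scored against untreated, vehicle-exposed cultures.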

[8] = NCI Yeast Anticancer Drug Screen. Data for the sgs1 mgt1 strain (AID 161);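 further: 0% = growth of cultures given vehicle only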; conditions: S. cerevisiae sgs1 mgt1 strain, stronger effect = higher value
In short: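 Test agents were incubated with a DNA-repair-mutant yeast strain. Growth was then read and compared against vehicle-treated controls.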

[9] = NCI Yeast Anticancer Drug Screen. Data for the CLN2oe strain (AID 163);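 further: 0% = growth of vehicle-only control cultures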; conditions: S. cerevisiae CLN2oe strain, stronger effect = higher value
In short: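 Strain altered in cell-cycle control, incubated with compound; growth compared to solvent-treated controls.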

[10] = NCI Yeast Anticancer Drug Screen. Data for the cln2 rad14 strain (AID 165);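 further: 0% = growth equal to vehicle treated cultures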; conditions: S. cerevisiae cln2 rad14 strain, stronger effect = higher value
In short: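 The screen exposed genetically defined yeast (cln2 rad14) to test compounds and scored growth inhibition relative to vehicle-treated controls.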

[11] = NCI Yeast Anticancer Drug Screen. Data for the bub3 strain (AID 167); conditions: S. cerevisiae bub3 mutant strain, stronger effect = higher value
In short: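 Steps: expose the mutant yeast strain to compound; grow alongside vehicle-treated cultures; measure growth; express inhibition against the vehicle cultures.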

[12] = NCI Yeast Anticancer Drug Screen. Data for the wt2 strain (AID 169);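 further: 0% = growth of vehicle-treated yeast cultures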; conditions: S. cerevisiae wt2 strain growth inhibition, stronger effect = higher value
In short: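 Steps: yeast strain treated with compound; growth recorded; inhibition calculated relative to cultures given vehicle alone.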

[13] = NCI Yeast Anticancer Drug Screen. Data for the sgs1 strain (AID 173);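 further: 0% = growth of vehicle-only control cultures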; conditions: S. cerevisiae sgs1 mutant, stronger effect = higher value
In short: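 Inhibition of yeast growth served as the measure. The mutant strain was treated with each compound, and growth was normalised to cultures receiving vehicle alone.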

[14] = NCI Yeast Anticancer Drug Screen. Data for the mlh1 rad18 strain (AID 175); conditions: S. cerevisiae mlh1 rad18 strain growth inhibition, stronger effect = higher value
In short: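 Compound-treated yeast growth, normalised to vehicle controls. Strain bears defined DNA repair mutations.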

[15] = NCI Yeast Anticancer Drug Screen. Data for the rad18 strain (AID 177); conditions: S. cerevisiae rad18 mutant growth inhibition, stronger effect = higher value
In short: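 Inhibition values reflect reduced yeast growth compared with vehicle-treated controls, using a strain engineered with a DNA damage repair defect.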

[16] = at 5.0 µM (retest, dose inferred, filed as 0.5)
[17] = at 50.0 µM (retest, dose inferred, filed as 5.0)

Measured: growth inhibition

COC1CC(CC2CCC(C)C(C(C)C(=O)O)O2)OC2(OC(C)(C3CCC(C)(C4OC(C5OC(O)(CO)C(C)CC5C)CC4C)O3)CC2C)C1C (stereo not drawn)
active: [1]; at 33.0 µM 93% | [1]; at 100.0 µM 98% | [2]; at 33.0 µM 93% | [2]; at 100.0 µM 98% | [3]; at 100.0 µM 90% | [4]; at 33.0 µM 91% | [4]; at 100.0 µM 98% | [5]; at 33.0 µM 96% | [5]; [17] 95% | [5]; at 50.0 µM 84.6% | [5]; at 100.0 µM 98% | [6]; at 33.0 µM 90% | [6]; [17] 95% | [6]; at 50.0 µM 90% | [6]; at 100.0 µM 97% | [7]; at 33.0 µM 89% | [7]; at 100.0 µM 96% | [8]; [17] 91% | [8]; at 50.0 µM 89% | [9]; at 33.0 µM 93% | [9]; at 100.0 µM 96% | [10]; [17] 88% | [10]; at 50.0 µM 84% | [11]; at 33.0 µM 84% | [11]; [17] 82% | [11]; at 50.0 µM 86.3% | [11]; at 100.0 µM 97% | [12]; at 100.0 µM 91% | [13]; at 33.0 µM 88% | [13]; at 100.0 µM 97% | [14]; [17] 96% | [14]; at 50.0 µM 87.8% | [15]; at 33.0 µM 93% | [15]; at 100.0 µM 97%
inactive: [1]; at 1.2 µM 17% | [1]; at 3.7 µM -3% | [1]; at 11.0 µM 22% | [2]; at 1.2 µM -2% | [2]; at 3.7 µM -9% | [2]; at 11.0 µM 5% | [3]; at 1.2 µM -12% | [3]; at 3.7 µM 0% | [3]; at 11.0 µM -12% | [3]; at 33.0 µM 40% | [4]; at 1.2 µM 14% | [4]; at 3.7 µM -5% | [4]; at 11.0 µM 27% | [5]; at 1.2 µM 24% | [5]; at 3.7 µM 19% | [5]; [16] 36% | [5]; at 11.0 µM 34% | [6]; at 1.2 µM -2% | [6]; at 3.7 µM -7% | [6]; [16] 28% | [6]; at 11.0 µM 12% | [7]; at 1.2 µM 5% | [7]; at 3.7 µM -6% | [7]; at 11.0 µM -4% | [8]; [16] -1% | [9]; at 1.2 µM -46% | [9]; at 3.7 µM -22% | [9]; at 11.0 µM 50% | [10]; [16] 26% | [11]; at 1.2 µM -4% | [11]; at 3.7 µM -4% | [11]; [16] 3% | [11]; at 11.0 µM 25% | [12]; at 1.2 µM -46% | [12]; at 3.7 µM -46% | [12]; at 11.0 µM -18% | [12]; at 33.0 µM 60% | [13]; at 1.2 µM -36% | [13]; at 3.7 µM -22% | [13]; at 11.0 µM -12% | [14]; [16] 30% | [15]; at 1.2 µM -17% | [15]; at 3.7 µM -25% | [15]; at 11.0 µM -11%
